This is a sample that favours compounds with a hit; in the whole collection about 7.8% have one here.
VACV mCherry inh – qHTS for Stage-Specific Inhibitors of Vaccinia Orthopoxvirus: mCherry Reporter Primary qHTS; Vaccinia virus mCherry reporter infection, fluorescence; Potency, µM (titrated, usually from 36.5 µM), for the others: at the top dose activity change, negative = inhibition, most hits filed as inhibitors; actives 0.63% (n = 310,000); AID 720579, 2013; calls by dose curve; tested in A549 cells; further: potency means the concentration at half of the fitted maximal effect; nearly all actives have a fitted effect of over 35% in size
HCMV antiviral – qHTS Assay for inhibitors of the human cytomegalovirus (HCMV); HFF cells, HCMV-luciferase reporter, 72 h; stronger effect = lower value; activity change, negative = inhibition, % at 57.5 µM; actives 4.5% (n = 410,000); AID 1259415, 2018; in the data active means activity change below about -60%; inconclusive means no clear call, values can overlap the other calls; inactive means above about -39%
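Cell-based, HFFs, 1000 cells/well, 16 h 37C; cpds in DMSO + HCMV-luc, MOI 1 PFU/cell; 72 h 37C; OneGlo luminescence after 5 min RT; norm. to buffer vs Salinomycin 10uM.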
HCV inhibitor – qHTS Assay for Inhibitors of Hepatitis C Virus (HCV) | Huh7.5.1 HCVcc-Cre infection, luciferase reporter, 44 h | Potency, µM (doses to about 41.8 µM), inactives show at the highest dose activity change, negative = inhibition, actives largely listed as inhibitors | actives 3.4% (n = 340,000); active means well fitted inhibition curve with a large enough effect; inconclusive means small, poorly fitted or top-dose-only effect, or another doubt; inactive means no such curve, though single readings can be large or run the other way; further: potency means the concentration at half of the fitted maximal effect
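1,000 cells/well; 4 h culture; + compound; + HCVcc-Cre (~0.5 moi); 44 h; luciferase substrate, RT 15 min; read 15 sec.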
Lassa entry inh – qHTS for Inhibitors of binding or entry into cells for Lassa Virus | Lassa virus pseudotype entry inhibition, cell reporter | Potency, µM (doses to about 37.9 µM), inactives show top-dose activity change, negative = inhibition, hits mostly inhibitors | actives 1.2% (n = 300,000) | AID 540256, 2011; calls by dose curve; tested in HEK293 cells; further: potency means the concentration at half of the fitted maximal effect; nearly all actives have a fitted effect of over 50% in size
Marburg entry inh – qHTS for inhibitors of binding or entry into cells for Marburg Virus. Marburg virus pseudotyped entry inhibition, cell reporter. Potency, µM (highest dose often 37.8 µM), for inactives: at the highest dose activity change, negative = inhibition, most hits filed as inhibitors. actives 1.8% (n = 300,000). AID 540276, 2011; calls by dose curve; tested in HEK293 cells; further: potency means the concentration at half of the fitted maximal effect
VACV Venus inh – qHTS for Stage-Specific Inhibitors of Vaccinia Orthopoxvirus: Venus Reporter Primary qHTS | Vaccinia virus Venus reporter expression, fluorescence | actives 0.46% (n = 330,000) | Potency, µM (highest dose often 36.5 µM), without a hit: top-dose activity change, negative = inhibition, most hits filed as inhibitors; calls by dose curve; tested in A549 cells; further: potency means the concentration at half of the fitted maximal effect; nearly all actives have a fitted effect of over 30% in size
Starred values were filed as active, the others as inactive; i = inactive; ? = inconclusive; nt = no result shown; [ ] = dose if it differs, or a comment. On the % scale 0 is the no-effect control and ±100 the full control effect.

SMILES	VACV mCherry inh	HCMV antiviral	HCV inhibitor	Lassa entry inh	Marburg entry inh	VACV Venus inh
COc1ccccc1N1CCN(Cc2nc(-c3cc(OC)c(OC)c(OC)c3)no2)CC1	-15.9%	12.5	nt	-17.3%[46.1 µM]	-19.6%[46.1 µM]	-13.6%
Cc1ccc(N(CC(=O)Nc2cccc(Cl)c2C)S(=O)(=O)c2c(C)noc2C)cc1	-15.0%	-12.8	nt	-0.8%[46.1 µM]	-12.4%[46.1 µM]	-0.4%
COc1cccc(C(C)(O)c2nc(-c3ccc4ccccc4c3)cs2)c1 (stereo not drawn)	i	-33.4	nt	nt	nt	-7.0%
C=CC[C@@H](CC(=O)N(CCO)Cc1ccccc1)C(=O)N[C@@H](COC(=O)[C@H](CC=C)CC(=O)OC(C)(C)C)Cc1c[nH]c2ccccc12	?	-24.7	?	nt	nt	11.2µM*
COc1ccc(N=CC2=C(O)c3ccccc3C2=O)c(OC)c1	nt	-31.2	17.0%	2.51µM*	?	?
COc1ccc(C(CNC(=O)Cc2ccc(-c3ccccc3)cc2)N(C)C)cc1 (stereo not drawn)	?	7.2	?	12.5%	11.2µM*	-16.7%
Cc1ccc(OCC(=O)Nc2ccc(C)c(S(=O)(=O)N3CCCCC3)c2)c([N+](=O)[O-])n1	?	-19.0	?	?	1.12µM*	-26.2%
N#Cc1c(SCC(=O)O)nc(-c2ccccc2)c2c1CCCC2	-23.9%[1.46 µM]	-13.4	8.2%	-3.0%	9.8%	-14.8%
Cc1ccc(-c2cc(-c3coc4ccccc4c3=O)c3c(n2)-c2ccccc2OC3)cc1	-5.1%	-1.3	nt	1.3%[46.1 µM]	?	-0.2%
CCN(CCCNC(=O)c1nn(-c2ccc(OC)cc2)c(=O)c2c1c1ccccc1n2C)c1ccccc1	-9.8%	12.8	nt	5.9%[46.1 µM]	-24.7%[46.1 µM]	-3.0%
Cc1ccc(C(=O)N/N=C\c2ccc[nH]2)cc1[N+](=O)[O-]	-28.9%	-6.7	4.47µM*	8.91µM*	4.47µM*	-17.7%
Cn1c2ccccc2c2cnn(CC(=O)Nc3ccccc3C(F)(F)F)c(=O)c21	-8.0%	19.6	nt	?	5.4%[46.1 µM]	-1.1%
O=C(NCc1ccco1)C1CCCCC1	nt	?	21.1%	5.9%	-5.6%	nt
S=C(NC1CCCCC1)N1CCN(C/C=C/c2ccccc2)CC1	-26.0%	42.4	8.91µM*	-24.4%	?	-20.1%
CCCCCCCCCC[n+]1cccc2c3ccccc3ccc21	nt	-107.8*	3.98µM*	nt	nt	nt
Cn1c(/C=C/c2ccc(Cl)cc2)c([N+](=O)[O-])c(=O)n(C)c1=O	nt	-98.2*	?	nt	nt	nt
Cc1cc(N=Cc2c(O)n(-c3ccc(C)c(C)c3)c(=O)c3ccccc23)no1	nt	-64.4*	-11.6%	-14.8%	3.8%	nt
CCc1ccc(-n2c(=O)c3c4c(sc3n(CC(=O)c3ccc(Br)cc3)c2=O)CCC4)cc1	-13.0%	-10.8	nt	-24.9%[46.1 µM]	?	-12.7%
Cc1ccc(-c2cc(N)n(Cc3ccc(Cl)cc3)n2)cc1	nt	-22.0	10µM*	-14.6%	?	?
Cc1ccc(S(=O)(=O)N2CCN(Cc3ccccc3Cl)CC2)cc1	-1.4%	7.0	nt	-19.6%[46.1 µM]	nt	1.7%
CC(=O)[C@@]1(O)C(C)CC2C3C=C(C)C4=Cc5c(cnn5-c5ccccc5)C[C@]4(C)C3C(O)C[C@@]21C (stereo partly drawn)	-24.7%	?	7.08µM*	?	7.94µM*	?
Cc1ccc(/C=C/c2onc(C)c2S(=O)(=O)N2CCC(C(=O)N3CCC(N(C)C(C)C)CC3)CC2)cc1	-28.9%	-100.7*	nt	-28.8%[46.1 µM]	nt	?
COc1ccc(S(=O)(=O)N2CCOCC2)cc1NC(=O)Cc1sc(C)nc1-c1ccc(F)cc1	-18.8%	-23.1	-26.5%	?	18.9%	-12.5%
CCOC(=O)[C@@H]1[C@H]2COc3cc(OC)ccc3[C@H]2N2C(=O)N(c3ccc(C)cc3)C(=O)[C@@]12C	-0.3%	-75.2*	5.1%	nt	nt	-21.9%
COc1ccccc1Nc1ncnc2scc(-c3ccc(F)cc3)c12	2.1%	-82.5*	nt	5.3%[46.1 µM]	nt	-1.4%
SMILES	VACV mCherry inh	HCMV antiviral	HCV inhibitor	Lassa entry inh	Marburg entry inh	VACV Venus inh
COc1cc(-c2noc(CN3CCN(c4ccccc4)CC3)n2)cc(OC)c1OC	-17.7%	3.1	nt	24.0%[46.1 µM]	20.8%[46.1 µM]	2.5%
O=C(Cn1c(SCc2cccc(F)c2)nc2cccnc21)Nc1ccc(F)c(Cl)c1	-18.5%	-72.6*	nt	-0.3%[46.1 µM]	nt	-23.0%
c1ccc(CNc2ncnc3scc(-c4cccs4)c23)nc1	nt	-84.1*	?	nt	nt	nt
O=C(O)c1cc(-c2ccc(Cl)s2)nc2ccccc12	-9.7%	-2.2	14.6%	?	11.2µM*	10.7%
Cc1ccnc2c1ccc1ccccc12	5.4%	-5.9	15.3%	nt	nt	-5.4%
COC(=O)c1scc(C)c1NC(=O)C(Cl)c1ccccc1 (stereo not drawn)	i	-28.1	-0.3%	nt	nt	-9.6%
CCOc1cc(NS(=O)(=O)c2ccc(OC)cc2)c(OCC)cc1NC(=O)c1ccco1	nt	-96.7*	-4.8%	-12.7%	?	nt
CCc1cc2c(nc1CC)CCN(CC/C(C)=N/OC[C@@H](O)[C@H]1O[C@@H]3OC(C)(C)O[C@@H]3[C@H]1O)C2	nt	nt	nt	nt	-6.4%[14.2 µM]	nt
COc1ccc(CC(=O)Nc2nc3c(s2)CC(C)CC3)cc1 (stereo not drawn)	-16.6%	16.0	nt	16.2%[46.1 µM]	?	-5.8%
CN1CCCN(C(=O)[C@@H]2C[C@@H](Sc3nc4ccccc4[nH]3)CN2Cc2ccc(-c3ccccc3)cc2)CC1	-18.7%	nt	nt	nt	nt	-13.6%
O=C(O)C1CC=CCC1C(=O)Nc1ccc(S(=O)(=O)N2CCCc3ccccc32)cc1 (stereo not drawn)	nt	-76.4*	12.8%	3.26µM*	2.06µM*	nt
Cc1ccnc(SCC(=O)Nc2sc3c(c2C#N)CCCC3)n1	nt	-39.1	7.94µM*	-17.4%	-27.3%	?
Cc1ccc(NC(=O)Nc2ccnc(-c3cccnc3)n2)cc1	nt	-87.5*	11.2µM*	?	?	nt
Cc1nnc2n(c1=O)C(CS(=O)(=O)c1ccccc1)CS2 (stereo not drawn)	nt	49.3	-17.4%	8.2%	-15.8%	nt
Cc1cccc(NS(=O)(=O)c2c(C)nc3sccn3c2=O)c1C	-21.9%	-5.3	nt	16.0%[46.1 µM]	nt	-16.9%
Cc1ccc(C)c(-c2cc(C(=O)NCc3cccs3)c3ccccc3n2)c1	nt	-12.2	12.6µM*	-21.0%	-4.5%	nt
CCCCC(=O)Nc1nc(C)c(-c2csc(Nc3cc(OC)ccc3OC)n2)s1	1.12µM*	-32.9	10µM*	nt	nt	?
c1ccc(CNc2nc(-c3ccccn3)nc3ccccc23)cc1	?	-97.1*	3.16µM*	?	?	-22.1%
COc1ccc(OC)c(-c2csc(NC(=O)C3c4ccccc4Oc4ccccc43)n2)c1	-12.0%	-65.8*	?	?	-7.2%	-16.5%
O=[N+]([O-])c1c(Nc2ccccn2)cc(Cl)c2nonc12	-25.2%	-104.5*	?	?	1.3%[46.1 µM]	-30.7%
CN(C)CCNC(=O)C(=O)c1c(-c2ccccc2)cc2ccccn12	-9.4%	-39.5	4.3%	3.5%	-4.5%[46.1 µM]	-8.8%
COc1ccc(S[C@]2(c3nc(C)no3)CC(=O)N(c3ccccc3)[C@@H]2c2ccc(OC)cc2)cc1	nt	-28.5	nt	nt	nt	nt
